TIM10 inh = growth inhibitors of TIM10 yeast strain | S. cerevisiae TIM10 strain growth, BacTiter-Glo luminescence, 24 h | inhibition, % at 10 µM | 330,000 tested, 1.4% active;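 active = inhibition of 40% or more at the single tested concentration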;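 also: wild-type TIM10 isogenic control strain grown at permissive 25 °C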
NALP3 yeast inh = NALP3 inhibition in yeast. AID 2825. inhibition, % at 10 µM. Yeast reconstituted NLRP3/ASC/caspase-1, beta-gal luminescence, 24 h. 330,000 tested, 0.39% active;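 active = inhibition of 50% or more; inactive = inhibition below 50%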;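 also: plate controls were induced DMSO wells for no effect and uninduced yeast grown without galactose for full effect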
tim23-1 inh = growth inhibitors of tim23-1 mutant yeast. 330,000 tested, 1.3% active. inhibition, % at 20 µM. AID 463212. S. cerevisiae tim23-1 growth, BacTiter-Glo luminescence, 24 h;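 active = growth inhibition of the mutant yeast at or above 50%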;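 also: temperature-sensitive mutant grown at 25 °C; plate controls were DMSO-treated mutant yeast for no effect and medium wells lacking yeast for full effect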
PfHsp90 yeast 2 = inhibits growth of yeast expressing Plasmodium falciparum Hsp90; 310,000 tested, 0.32% active; S. cerevisiae expressing PfHsp90, BacTiter-Glo ATP, 48 h; yeast lacking PDR1 and PDR3 efflux regulators; inhibition, % at 9.4 µM; AID 504621;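 active = every replicate shows inhibition above about 80%, whatever the replicate mean, limit read from the data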;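 also: 0% = DMSO neutral controls and 100% = 20 µM radicicol positive controls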
tim10-1 inh = inhibits growth of tim10-1 mutant yeast. S. cerevisiae tim10-1 ts strain growth, BacTiter-Glo, 24 h. inhibition, % at 20 µM. 330,000 tested, 2.2% active. AID 463190;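 active = inhibition of at least 40%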;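 also: mutant grown at 25 °C; 0% = DMSO wells with yeast and 100% = wells holding no yeast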
tim10-1 confirm = tim10-1 yeast growth inhibition, confirmed | shares compounds with tim10-1 inh | S. cerevisiae tim10-1 ts strain growth, BacTiter-Glo, 24 h | inhibition, % at 20 µM | 7,400 tested, 56% active | AID 463213;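 active = inhibition of yeast growth at or above a set limit in either of two repeat tests at 20 µM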;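 also: tim10-1 mutant grown at permissive 25 °C to find synthetic lethal compounds; 0% = DMSO yeast wells and 100% = medium wells without yeast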
Numbers without * were called inactive; · = not tested or not shown. Only some compounds are listed: those with a hit (about 3.7% of all), similar ones and a draw of the others.

SMILES | TIM10 inh | NALP3 yeast inh | tim23-1 inh | PfHsp90 yeast 2 | tim10-1 inh | tim10-1 confirm
S=C(Nc1ccccc1)Nc1ccc(OCc2ccc(Cl)cc2Cl)cc1 | 21 | 10 | 3 | 15 | 48* | 19
S=C(Nc1nc2c(s1)CCCC2)NC1CC1 | 10 | 7 | 14 | -17 | 41* | 4
CSc1nc(C)nc(N/C=C(\C#N)S(=O)(=O)c2ccccc2Cl)n1 | 3 | 1 | 11 | 8 | 9 | ·
O=C(c1cc2c(=O)n3ccccc3nc2s1)N1CCN(Cc2ccc3c(c2)OCO3)CC1 | 40 | 13 | 42 | · | 43* | 30
Cn1c(N)c(C(=O)COC(=O)C2CCCC2)c(=O)n(C)c1=O | -1 | -9 | 5 | 0 | 4 | ·
COc1ccc(/C=C/c2ccc3ccccc3[n+]2C)cc1OC | 8 | 19 | 3 | 7 | 14 | ·
Cc1c(-c2ccccc2)c(-c2ccc(OCCN(C)C)cc2)n2ccccc12 | · | · | · | -14 | · | ·
C#CCOCCOCCOCCNc1nc(N2CCN(C(=O)[C@H]([C@@H](C)CC)n3cc(CCCN=C(N)N)nn3)CC2)nc(N2CCN(C(=O)[C@H]([C@@H](C)CC)n3cc(CCC(=O)O)nn3)CC2)n1 | · | · | · | 12 | · | ·
N#Cc1cc([N+](=O)[O-])ccc1NC(=O)COC(=O)CCC1CCCCC1 | 17 | -12 | 33 | · | 45* | 37*
CCn1c(-c2csc3c2CCCC3)n[nH]c1=S | 34 | 29 | 35 | 4 | 29 | ·
Cc1cc(Br)ccc1NC(=O)CN(C)C(=O)C1CCN(c2ncnc3sc(C)c(C)c23)CC1 | · | · | · | -2 | · | ·
COc1ccc(O)c(-c2cc(-c3ccccc3[N+](=O)[O-])[nH]n2)c1 | 35 | 22 | 36 | -12 | 21 | ·
CC1CCN(C(=O)COC(=O)C2CCN(S(=O)(=O)c3ccc4c(c3)OCCO4)CC2)CC1 | 11 | 4 | 26 | -21 | 18 | ·
Cc1ccc(SCc2[nH]nc3c2C(c2ccc(C)o2)C(C#N)=C(N)O3)cc1 (stereo not given) | 23 | 13 | 41 | 0 | 42* | 38*
O=C(COc1ccccc1Cl)Nc1ccccc1C(=O)N1CCOCC1 | 10 | 18 | 8 | 17 | 3 | ·
Cc1cccc(N2CCN(C(=O)C3CCN(c4ncnc5c4nc4n5CCCCC4)CC3)CC2)c1C | 29 | 7 | 39 | -77 | 56* | 22
CC1CCN(C2=C(NS(=O)(=O)c3ccc(Cl)cc3)C(=O)c3ccccc3C2=O)CC1 | 28 | -3 | 39 | -10 | 40* | 29
CC[n+]1ccccc1/C=C1\Sc2ccc(C)cc2N1C | 6 | 13 | 24 | 6 | 41* | 12
CCCn1cnc2c(sc3nc4c(cc32)CSC(C)(C)C4)c1=O | 32 | 19 | 29 | -30 | 41* | 8
Cc1nn(Cc2ccc([N+](=O)[O-])cc2)c(=O)n1N(C)c1ncc(C(F)(F)F)cc1Cl | 24 | 5 | 27 | 9 | 43* | 27*
COc1ccccc1C1=Nn2c(nnc2C2CCCCC2)SC1 | -3 | 4 | 16 | 4 | 44* | 19
C=CCN(CC=C)c1nc2ccccc2nc1C(C#N)C(=O)OC(C)C (stereo not given) | 32 | 10 | 49 | -20 | 45* | 38*
COc1ccc(Cl)cc1Nc1nc(N)nc(C(F)(F)F)n1 | 26 | 15 | 17 | · | 48* | 14
O=C1C=C(NCc2ccc3c(c2)OCO3)CC(c2ccccc2)C1 (stereo not given) | 3 | 11 | 16 | · | 18 | ·
Cc1ccc2c(nc3s/c(=C\c4ccc(-c5ccccc5C(=O)O)o4)c(=O)n32)c1C | 33 | 16 | 47 | -46 | 46* | 18
SMILES | TIM10 inh | NALP3 yeast inh | tim23-1 inh | PfHsp90 yeast 2 | tim10-1 inh | tim10-1 confirm
CC(=O)OCCc1c2ccccc2c(CCCN(C)C)c2ccccc12 | 14 | -5 | 3 | 12 | 40* | 28
CSc1oc(-c2ccco2)nc1S(=O)(=O)c1ccccc1 | -8 | -3 | 14 | 10 | 12 | ·
Cc1cccc(NC(=O)[C@@H](NC(=O)[C@@H]2Cc3ccccc3CN2)C(C)C)c1 | -5 | 18 | 12 | -1 | -22 | ·
O=C(c1ccc(Cl)cc1)c1ccc(CN2C(=O)c3ccccc3C2=O)o1 | 23 | -5 | 17 | -82 | 41* | 12
C=C(CCC(=O)c1ccccc1)C(=O)c1ccccc1 | · | · | · | 0 | · | ·
CCCC(=O)N1CCN(c2nnc(-c3ccccc3)c3ccccc23)CC1 | -33 | 7 | -14 | 11 | -30 | ·
CCC(=O)Nc1nc2c(OC)ccc(OC)c2s1 | 16 | 10 | 24 | -9 | 25 | ·
COc1ccc(Oc2nc(-c3ccncc3)nc3ccccc23)cc1 | 32 | 11 | 48 | -32 | 39 | ·
COc1ccc(/C=C/C(=O)c2cc3cccc(OC)c3oc2=O)cc1 | 10 | -7 | 23 | 5 | 43* | 10
COc1ccccc1NC(=S)NCCc1ccc(F)cc1 | 29 | 12 | 7 | 9 | 48* | 19
c1ccc(Cn2nnc3c(N4CCC5(CC4)OCCO5)ncnc32)cc1 | 27 | 26 | 36 | 12 | 42* | 28
Cc1ccc(S(=O)(=O)N2CCCC2CNC(=O)c2ccc(F)c(F)c2)cc1 (stereo not given) | -22 | 0 | 14 | 11 | 7 | ·
COc1ccc(C(=O)Nc2ccc(Cl)cc2C(=O)NCc2ccco2)cc1OC | 16 | 28 | 30 | -20 | 43* | 15
COc1cccc(/C=N/Nc2nc(Nc3ccccc3)nc(-n3nc(C)cc3C)n2)c1O | 14 | 47 | 42 | · | 45* | 27
CC(C)C(c1nnnn1C1CCCCC1)N1CCCc2ccccc21 (stereo not given) | 26 | -12 | 18 | -19 | 44* | 29
COc1cc(C(=O)Nc2ccc(Nc3ccccc3)cc2)cc(OC)c1OC | 25 | 12 | 42 | -6 | 43* | 42*
Cc1ccc(CNC(=O)c2nn(C)c(C)c2[N+](=O)[O-])cc1 | -4 | -3 | 11 | 34 | 2 | ·
CCN(CC)CC(C)(C)C(=O)/C=C/c1ccc(/C=C/C(=O)C(C)(C)CN(CC)CC)cc1 | · | · | · | -3 | · | ·
CCCCNC(=S)Nc1ccc([N+](=O)[O-])cc1 | 23 | 37 | 22 | 3 | 50* | 24
Cc1cccc(OCC(=O)Nc2ccccc2N2CCCC2)c1C | -1 | 16 | 16 | · | 12 | ·
CCn1nc(C)c(C(=O)Nc2cc(Oc3ccc(Cl)cc3)cc([N+](=O)[O-])c2)c1C | 40 | 13 | 44 | · | 49* | 36*
CNC[C@H](Cc1cccc2ccccc12)NC[C@H](CCSC)NCC1CCC(C(C)(C)C)CC1 (stereo not given in full) | 6 | 28 | -10 | · | -5 | ·
COc1ccc(S(=O)(=O)N(C)C[C@H]2Oc3c(NC(=O)c4ccncc4)cccc3C(=O)N([C@H](C)CO)C[C@@H]2C)cc1 | -1 | 8 | 19 | 31 | 14 | ·
CC(C)(C)n1nnnc1C(c1cccs1)N(Cc1ccccc1)Cc1ccco1 (stereo not given) | 4 | 6 | 38 | -30 | 25 | ·
